BH1578 lux ind: quorum light induction in luxS cqsA deficient V. cholerae. V. cholerae BH1578 lux reporter, luminescence, 6 h. activation, % at 18.7 µM. 0.16% of 350,000 active. AID 588436; in the data active = activation mostly above about 9.7%, no sharp cut-off
Mtb hypoxia inh: inhibitors of hypoxia-regulated fluorescent reporter in Mycobacterium tuberculosis | M. tuberculosis hypoxia-regulated fluorescent reporter, fluorescence | fluorescence inhibition, % (test concentration not listed) | 0.1% of 300,000 active | AID 1159583; in the data active = fluorescence inhibition mostly above about 23%, no sharp cut-off; inactive = mostly below about 17%
PfHsp40 rescue: compounds rescuing yeast from Plasmodium falciparum HSP40 toxicity; S. cerevisiae expressing PfHsp40, growth rescue, ATP luminescence; growth rescue, % at 12.5 µM; 0.68% of 340,000 active; in the data active = growth rescue above about 28%, passing the limit was not always enough;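 also: yeast W303a lacking pdr1 and pdr3 grown in galactose medium; growth measured after three days at 30 °C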
RN4220 kill: S. aureus RN4220 growth inhibition. OD600, 16 h. inhibition, % (test concentration not listed). 0.33% of 330,000 active. AID 1259311; in the data active = inhibition above about 85%;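 also: plate controls were untreated cells for no effect and reference antibiotic for full effect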
CCHF vOTU inh-1: CCHFV vOTU protease inhibition. inhibition, % at 11.5 µM. Pep-AMC fluorescence. 0.55% of 370,000 active; also: 0% = vehicle wells with enzyme and 100% = no enzyme wells
Sa ugtP lethal: kills S. aureus RN4220 lacking UgtP; S. aureus RN4220 ugtP deletion, OD600 growth, 16 h; growth inhibition, % (no concentration beside the values); 0.54% of 330,000 active; AID 1259309; in the data active = growth inhibition above about 68%;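 also: plate controls were untreated wells for no effect and antibiotic for full effect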
CCHF vOTU inh-2: confirmation of CCHF virus vOTU protease inhibitors. 17% of 1,900 active. inhibition, % at 11.5 µM. shares compounds with CCHF vOTU inh-1. AID 686976. Recombinant CCHFV vOTU, Pep-AMC fluorescence
Starred values were filed as active, the others as inactive; i = inactive; . = no result shown. Hits are enriched below; roughly 1.7% of the tested compounds scored in any of these assays. Rule as the data show it, unless noted: active = inhibition above about 30%; inactive = the rest.

SMILES	BH1578 lux ind	Mtb hypoxia inh	PfHsp40 rescue	RN4220 kill	CCHF vOTU inh-1	Sa ugtP lethal	CCHF vOTU inh-2
O=C(Nc1cc(C(F)(F)F)ccc1F)C1Cc2c(-c3ccccc3Oc3ccccc3)ccnc2O1 (stereo not given)	-1	.	.	.	36*	.	-2
CCOC(=O)CN1C(=O)NC(c2ccco2)C(C(=O)OC)=C1C (stereo not given)	.	12	.	4	.	-3	.
CN1C(C(=O)Nc2cccc(O)c2)=CC(c2cccs2)=NS1(=O)=O	0	2	-1	1	33*	1	-7
CCOC(=O)c1sc(NC(=O)c2ccc(Br)o2)cc1C	1	5	1	-11	31*	-7	-4
Cc1cc(=O)n(C2CCS(=O)(=O)C2)[nH]1 (stereo not given)	0	19	-1	4	57*	7	-18
CCOC(=O)CCCCCC(=O)Nc1ccc2c(c1)C(=O)N([C@H](C)CO)C[C@H](C)[C@@H](CN(C)C(=O)Nc1ccccc1)OCCCC[C@@H](C)O2	i	.	.	.	38*	.	-12
CCOc1ccccc1NC(=O)COC(=O)c1ccccc1SCC(=O)N1CCCC1	-1	0	0	-1	37*	-4	-10
Cc1ccccc1-c1nnnn1C1CCS(=O)(=O)C1 (stereo not given)	0	1	-2	2	-5	8	.
CCOc1ccc(NC(=NCc2ccc3c(c2)OCO3)SC2CC(=O)N(c3ccc(C(=O)O)cc3)C2=O)cc1 (stereo not given)	2	7	4	3	30*	27	7
Cc1cc(C(=O)NN=Cc2ccco2)c2ccccc2n1	.	6	.	-2	.	13	.
COc1ccccc1NC(=O)c1oc2ccccc2c1C	-1	.	.	.	-7	.	.
CC(=O)c1cccc(NC(=O)/C(=C/c2ccco2)NC(=O)c2ccco2)c1	1	11	1	6	37*	-9	-1
CC=CC(=O)N1CC2(CC(c3cccc(NC(=O)CC)c3)=NO2)CC1C(N)=O (stereo not given)	.	9	.	3	.	-7	.
COc1ccc(C2=NN(c3ccccc3)C(=O)/C2=C\c2ccc(O)c(OC)c2)cc1	0	-6	-1	2	2	5	.
Cn1c(-c2ccc(C#N)cc2)c(C#Cc2ccccc2)c2ccccc21	-1	.	-1	.	-10	.	.
CCCOc1ccc(-c2c(C(=O)NN=CC3CCCCC3)nnn2-c2nonc2N)cc1	.	3	.	-8	.	-3	.
COc1c(C)cccc1C(=O)NC(=S)Nc1ccccc1N1CCCC1	0	1	0	3	50*	66	23
CCCCOc1cc(NCc2ccccc2)c2ncn(C(C)C)c2c1	1	-5	1	-6	37*	-35	10
Cc1ccc(-n2c(C)cc(/C=N/Nc3ccc([N+](=O)[O-])cn3)c2C)cc1	i	.	1	.	-2	.	.
Oc1c(Br)cc(C=Nc2ccc3nc(-c4ccccc4)[nH]c3c2)c(O)c1Br	.	.	0	.	-86	.	.
Cc1ccc2nc(N3CCN(C(=O)CCCC(=O)O)CC3)nc(-c3ccccc3)c2c1	-1	-14	5	3	-25	6	.
Cc1nnc(N/N=C/c2c(Cl)cccc2Cl)n1N	0	.	-1	.	75*	.	-8
CCCNC(=O)N1C2CCC1C(C(=O)OC)=C(c1c(C)noc1C)C2 (stereo not given)	.	5	.	6	.	-5	.
CCN(CC)CCNC(=O)c1ccc(NC(=O)Cc2ccsc2)cc1	i	3	-2	-2	9	-5	.
COn1c(C)c(C(C)=O)c2c3nonc3ccc21	i	.	1	2	31*	-5	-3
SMILES	BH1578 lux ind	Mtb hypoxia inh	PfHsp40 rescue	RN4220 kill	CCHF vOTU inh-1	Sa ugtP lethal	CCHF vOTU inh-2
CC[C@@H]1C=C(C(=O)O)[C@H](c2ccc(Cl)cc2)N1S(=O)(=O)c1ccc(C)cc1	-1	-1	-1	12	32*	2	-15
COc1ccc(/C=C2/C(=O)N(c3ccccc3)N=C2C)cc1OC	-1	.	-1	.	93*	.	-20
ON=C(c1ccccc1)c1cc2cc(Br)cc(Br)c2o1	.	-8	.	-5	.	73	.
CCOC(=O)C(/C=C(\C#N)C(=O)OCC)=C(/N)N1CCN(c2ccccc2)CC1	.	.	-1	.	33*	.	8
COc1cc(-n2c(=S)[nH]c3ccccc3c2=O)c(Cl)cc1Cl	i	.	6	-5	1	-58	.
COc1ccccc1NC(=S)NNC(=O)c1ccncc1	i	13	-1	3	0	4	.
O=C1C(Cl)=C(NCCCO)C(=O)c2ccccc21	0	.	-1	40	45*	9	48*
COc1ccc(-c2csc3ncnc(N4CCN(S(=O)(=O)c5ccc(C(C)=O)cc5)CC4)c23)cc1	-3	-5	3	7	-9	0	.
CC(C)=CCC1=C(OCC(=O)O)C(=O)c2ccccc2C1=O	i	10	-2	33	110*	0	85*
O=C(Nc1cccc(OC(F)(F)F)c1)C1Cc2c(-c3ccccc3Oc3ccccc3)ccnc2O1 (stereo not given)	0	.	.	.	30*	.	-5
CC(=O)c1ccc(N2CCN(C(=O)C3CCCN(S(=O)(=O)c4cnc[nH]4)C3)CC2)cc1 (stereo not given)	0	-2	1	0	34*	-2	-10
Cc1ccc(NC(=S)N(Cc2ccc(Br)cc2)Cc2ccc(C(=O)O)cc2)cc1C	0	-6	-1	12	31*	7	6
CC1CCN(c2ccc(/C=N\Nc3nncn3N)cc2[N+](=O)[O-])CC1	i	.	-1	.	88*	.	12
COC(=O)[C@]12C[C@H](CC(=O)NCC3CCCCC3)C(=O)N(CCc3ccc(OC)c(OC)c3)C1=C[C@H](C(C)(C)C)O[C@@H]2C	.	.	.	.	31*	.	19
COc1ccc(N(CC(=O)NN=Cc2ccc(OC)cc2OC)S(=O)(=O)c2ccccc2)cc1	.	2	.	1	.	16	.
O=C1C(SCCO)=C(SCCO)C(=O)c2ccccc21	1	.	-1	.	114*	.	107*
Cc1ccc(S(=O)(=O)N2c3ccccc3OCC2c2ccccc2)cc1 (stereo not given)	-2	16	2	0	-2	78	.
CC[n+]1c(C)sc2c3ccsc3ccc21	i	5	0	5	-3	5	.
COc1cc(Cc2nccc3cc(OC)c(OC)cc23)c(S(=O)(=O)O)cc1OC	i	10	-2	2	71*	5	-13
